Data on 17 compounds can be found in PubChem BioAssay (NCI).

Among the test systems are T-47D breast; BT-549 breast; MDA-MB-435 melanoma; SW-620 colon; MCF7 breast; HCT-116 colon; HCC-2998 colon; KM12 colon.
What all share (test): NCI-60 one-dose screen, 48 h (100 = growth as untreated, 0 = no growth, -100 = all killed)
Details in all cases: 10 µM unless noted

The panel holds about 83,000 compounds, 20% with a hit somewhere; the sample as a whole holds those more often.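 Method: cells in 96-well plates; compound added at one concentration; 48 h incubation; percent growth measured; values under 10 scored active.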 Unmarked numbers belong to inactive results. The source made the active and inactive calls.

Regarding `Cc1nnc(N/N=C/c2ccc([N+](=O)[O-])o2)[nH]c1=O`, the growth with T-47D breast was -6.92% (active); with BT-549 breast, -22.1% (active); in the test on MDA-MB-435 melanoma, 12%; in the test on SW-620 colon, 18.7%; in the test with MCF7 breast, 3.92% (active); in the test with HCT-116 colon it was 9.54% (active). Besides, the growth is 22.2% in the test with HCC-2998 colon and 14.2% in the test with KM12 colon.

On to `CC(=O)c1ccc2c(c1)CCc1ccccc1-2`, for which the growth with T-47D breast is 97.8%; with BT-549 breast, 104%; in the test on MDA-MB-435 melanoma it was 100%; with SW-620 colon it was 102%; with MCF7 breast, 90.2%; in the test on HCT-116 colon, 96.6%. For the same compound, the growth in the test on HCC-2998 colon and with KM12 colon was 109% each time.

Turning to `CCOC(=O)c1[nH]c(C#N)c(C(=O)OCC)c1C`, the growth in the test on T-47D breast is 96.6%; with BT-549 breast, 109%; in the test on MDA-MB-435 melanoma it was 94.4%; in the test with SW-620 colon, 103%; with MCF7 breast, 103%; in the test with HCT-116 colon it was 103%. Further, the growth was 103% with HCC-2998 colon and 107% in the test on KM12 colon.

On to `Cc1cc(C)c(C#N)c(Sc2nc(C)c([N+](=O)[O-])c(C)c2C#N)n1`, for which the growth in the test with T-47D breast was 68.7%; in the test with BT-549 breast it was 43.1%; with MDA-MB-435 melanoma, 42.9%; in the test on SW-620 colon, 19.2%; in the test on MCF7 breast, 26.4%; in the test on HCT-116 colon it was 9.65% (active). Besides, the growth with HCC-2998 colon is 100%; with KM12 colon, 60.8%.

On to `CCCCOS(=O)(=O)c1ccccc1`, for which the growth was 106% in the test with T-47D breast; 103% with BT-549 breast; 95.8% with MDA-MB-435 melanoma; 110% in the test on SW-620 colon; 102% in the test on MCF7 breast; 108% in the test on HCT-116 colon. The results for the growth in the test with HCC-2998 colon and in the test on KM12 colon were 117% and 109%, respectively.

Consider `OC(CSc1ccccc1)CN1CCN(c2ccc(Cl)cc2)CC1` (stereo unspecified), for which the growth with T-47D breast was 95.9%; in the test on BT-549 breast, 102%; with MDA-MB-435 melanoma, 105%; with SW-620 colon, 105%; in the test with MCF7 breast it was 98%; in the test with HCT-116 colon, 90.2%. Also, the growth in the test with HCC-2998 colon is 95.3%; with KM12 colon it was 110%.

With `COc1cc(/C=C/C(=O)CC(=O)/C=C/c2ccc(O)c(OC)c2)ccc1O`, the growth is 50.7% with T-47D breast; 13.9% in the test with BT-549 breast; 1.75% (active) with MDA-MB-435 melanoma; 23.1% in the test with SW-620 colon; 17% with MCF7 breast; 0.952% (active) in the test on HCT-116 colon. The results for the growth in the test with HCC-2998 colon and with KM12 colon were -74.8% (active) and 0.643% (active), respectively.

For `COc1cccc2c1C(=O)c1c(O)c3c(c(O)c1C2=O)C[C@@](O)(C(=O)CO)C[C@@H]3OC1CC(OC(C)=O)C(OC(C)=O)C(C)O1` (stereo partly specified), the growth is -27.3% (active) in the test on T-47D breast; -39.7% (active) in the test with BT-549 breast; 7.04% (active) in the test on MDA-MB-435 melanoma; 3.7% (active) in the test with SW-620 colon; 4.45% (active) in the test on MCF7 breast; -80% (active) with HCT-116 colon. Also, the growth in the test on HCC-2998 colon is -72% (active); with KM12 colon it was -39% (active).

Take `CN(C)c1ccc(/C=C/c2ccnc3ccccc23)cc1`: the growth in the test on T-47D breast was 43.1%; with BT-549 breast it was 20.2%; with MDA-MB-435 melanoma it was 2.49% (active); in the test with SW-620 colon it was 26.9%; in the test with MCF7 breast, 19.9%; with HCT-116 colon it was 24.8%. Besides, the results for the growth with HCC-2998 colon and in the test on KM12 colon were 72.1% and 29.9%, respectively.

Consider `CCCCCCCCCCCCCCCCSC(=NCC)NCC`, for which the growth in the test on T-47D breast was 8.09% (active); in the test on BT-549 breast, 64.4%; with MDA-MB-435 melanoma it was -89.7% (active); in the test on SW-620 colon, -71.7% (active); in the test with MCF7 breast, -66.3% (active); with HCT-116 colon, -94.3% (active). The growth with HCC-2998 colon is -64.9% (active); in the test on KM12 colon, -30.7% (active).

In the case of `Cc1cc(C(=O)c2ccc(Cl)cc2)ccc1O`, the growth was 97% with T-47D breast; 94.7% in the test on BT-549 breast; 95.6% in the test with MDA-MB-435 melanoma; 98% in the test on SW-620 colon; 108% in the test with MCF7 breast; 84.8% in the test on HCT-116 colon. The values for the growth with HCC-2998 colon and with KM12 colon were 102% and 103%, respectively.

For the compound `N#CC(=C1SCS1)[N+](=O)[O-]`, the growth is 29.1% with T-47D breast; -6.56% (active) in the test on BT-549 breast; 16.4% with MDA-MB-435 melanoma; 19.3% in the test with SW-620 colon; 16.7% with MCF7 breast; 35.8% in the test with HCT-116 colon. For the same compound, the growth in the test on HCC-2998 colon is 27%; in the test on KM12 colon, 14.2%.

Consider `Cc1cc(C(N)=O)cc(C)c1C(=O)OCCCl`, for which the growth in the test on T-47D breast is 95.8%; in the test on BT-549 breast, 111%; in the test on MDA-MB-435 melanoma it was 98%; with SW-620 colon, 103%; in the test on MCF7 breast it was 101%; in the test with HCT-116 colon, 97%. Further, the figures for the growth in the test on HCC-2998 colon and in the test with KM12 colon were 95.8% and 93.6%, respectively.

As to `O=C(Cc1ccccc1)C(F)(F)F`, the growth with T-47D breast was 95.4%; in the test on BT-549 breast, 97.5%; with MDA-MB-435 melanoma, 104%; in the test with SW-620 colon, 108%; in the test with MCF7 breast it was 103%; in the test on HCT-116 colon it was 95.5%. Also, the growth with HCC-2998 colon was 108%; in the test on KM12 colon, 103%.

`COC(=O)c1cc([N+](=O)[O-])cc([N+](=O)[O-])c1Cl`: the growth with T-47D breast is -28.3% (active); in the test on BT-549 breast it was 117%; in the test with MDA-MB-435 melanoma it was 81.7%; with SW-620 colon it was 31.7%; with MCF7 breast it was 45.1%; in the test on HCT-116 colon, -42.8% (active). Also, the growth in the test with HCC-2998 colon was 106%; in the test with KM12 colon, 105%.

`C(=N\Nc1ccc2ccccc2n1)/c1ccccn1`: the growth in the test on T-47D breast was 18.9%; in the test with BT-549 breast it was 43.9%; with MDA-MB-435 melanoma, 37.5%; with SW-620 colon, 23.5%; with MCF7 breast it was 15.9%; in the test on HCT-116 colon, 18.4%. The results for the growth in the test with HCC-2998 colon and with KM12 colon were 17.1% and 29.1%, respectively.

Take `COc1ccc(C(OCC2OC(n3ccc(NC(=O)c4ccccc4)nc3=O)C(O)C2O)(c2ccccc2)c2ccccc2)cc1` (stereo unspecified): the growth in the test on T-47D breast was 40.2%; with BT-549 breast, 44.3%; in the test on MDA-MB-435 melanoma, 31.1%; with SW-620 colon it was 56%; in the test on MCF7 breast it was 13.3%; with HCT-116 colon, 3.43% (active). Also, the growth is 75.8% with HCC-2998 colon and 19.2% in the test with KM12 colon.
